The campaign covered roughly 110,000 compounds. About 230 (0.21%) showed an effect of 50% or more. This excerpt belongs to a sample that is enriched for strong results.

Data on 64 compounds can be found in PMC6919601, “Identification of Plasmodium dipeptidyl aminopeptidase allosteric inhibitors by high throughput screening” (PLoS ONE, 2019).
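Further: 30 min substrate incubation versus DMSO and 10 µM JCP410 controls.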

The target of the test is DPAP1 (Plasmodium falciparum, UniProt Q8IIJ9). As to the kind of experiment: primary screen, percent inhibition; read by cleavage of a fluorogenic dipeptide substrate; higher = more effect of the substance. On the set-up: species or system P. falciparum D10 trophozoite lysates; single well.
Chain of DPAP1 (Q8IIJ9 whole entry, looked up): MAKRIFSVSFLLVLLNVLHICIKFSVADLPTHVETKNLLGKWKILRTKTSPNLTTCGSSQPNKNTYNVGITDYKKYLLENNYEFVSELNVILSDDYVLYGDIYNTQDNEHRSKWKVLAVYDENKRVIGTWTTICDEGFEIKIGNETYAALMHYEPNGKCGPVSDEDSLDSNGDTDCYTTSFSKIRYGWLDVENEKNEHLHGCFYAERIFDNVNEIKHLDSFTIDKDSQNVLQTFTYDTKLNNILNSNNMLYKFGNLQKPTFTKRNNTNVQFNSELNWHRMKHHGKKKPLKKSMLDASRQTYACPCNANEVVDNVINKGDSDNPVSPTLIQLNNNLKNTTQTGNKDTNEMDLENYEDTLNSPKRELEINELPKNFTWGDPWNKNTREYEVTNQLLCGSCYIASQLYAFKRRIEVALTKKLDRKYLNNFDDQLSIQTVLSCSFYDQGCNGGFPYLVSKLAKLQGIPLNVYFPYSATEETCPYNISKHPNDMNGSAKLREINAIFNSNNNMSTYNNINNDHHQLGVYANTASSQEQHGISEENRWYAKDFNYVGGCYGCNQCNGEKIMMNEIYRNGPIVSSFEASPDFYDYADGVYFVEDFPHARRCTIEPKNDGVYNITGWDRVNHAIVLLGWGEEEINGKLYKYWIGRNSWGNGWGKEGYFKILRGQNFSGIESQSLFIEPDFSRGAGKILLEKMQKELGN
As for `COc1ccc(Br)cc1CNC(=O)c1ccc2c(c1)ncn2C1CCCC1`, the “% Inhibition @ 10 uM” value was determined as 3.66%.
For `Cc1ccc(OC(C)C(=O)N(Cc2ccccc2)C2CCS(=O)(=O)C2)cc1C` (stereo not shown), the “% Inhibition @ 10 uM” value is recorded as 0.561%.
With `C(=C\c1ccccc1)/CN1CCN(C2CCN(CCc3ccccc3)CC2)CC1`, the “% Inhibition @ 10 uM” value is 97.7%.
As for `CCCCN(C)CCNC(=O)c1cc2cc3cc(OC)ccc3nc2s1`, the “% Inhibition @ 10 uM” value turned out to be 83.9%.
The figure for `CC(C)(C)c1cc(-c2ccco2)c(C#N)c(S)n1` is 20.6%.
`COc1cc2c(NCc3ccccc3)cc(O)c(CC(=O)Nc3ccccc3)c2cc1OC`: the “% Inhibition @ 10 uM” value stood at 66.3%.
As to `COc1ccc(-c2cc(C(F)(F)F)nc(SCC(=O)N3CCOCC3)n2)cc1`, the “% Inhibition @ 10 uM” value amounted to -8.55%.
Regarding `c1ccc(-c2nc3c4cnn(-c5ccccc5)c4ncn3n2)cc1`, the “% Inhibition @ 10 uM” value is -6.09%.
The figure for `Cc1nn(C)c(C)c1/C=C(/C(=O)C(C)C)n1cncn1` is 0.00706%; for `C=CCSc1nc(N)c(C#N)c(CC)c1C#N` it is 65.5%.
Turning to `Cc1cccc(CCNC(=O)c2noc3c2COc2ccccc2-3)c1`, the “% Inhibition @ 10 uM” value turned out to be 75.2%.
On to `CCN1CCN(C(=O)C2CC(c3ccc(OC)cc3)=NO2)CC1` (stereo not shown), for which the “% Inhibition @ 10 uM” value stood at 1.62%.
For `Cc1sc2[nH]c(=O)n(-c3ccc(Cl)c(Cl)c3)c(=O)c2c1C`, the “% Inhibition @ 10 uM” value is given as -0.711%.
Take `CCOc1cc(Br)c(C=C2C(=O)NC(=O)NC2=O)cc1OC`: the “% Inhibition @ 10 uM” value stood at -2.39%.
Turning to `C/C(CCC1CC(C)OC1=O)=N\NC(N)=S` (stereo not shown), the “% Inhibition @ 10 uM” value was -1.6%.
Take `O=C(c1cccnc1)c1conc1C(=O)c1ccc(Br)cc1`: the “% Inhibition @ 10 uM” value came out at 91.9%.
The value for `CCN(CC)C(=O)Cn1cc(S(=O)(=O)Cc2cc(C)ccc2C)c2ccccc21` was 0.292%.
In the case of `O=C1/C(=C\c2cccnc2)CN(Cc2ccccc2)C/C1=C\c1cccnc1`, the “% Inhibition @ 10 uM” value was 0.287%.
`CC(C)(C)c1ccc(C(=O)NCc2cccc3ccccc23)cc1`: the “% Inhibition @ 10 uM” value is -3.48%.
Regarding `CC(C)n1c(-c2ccccc2)nc2ccccc21`, the “% Inhibition @ 10 uM” value is recorded as -0.769%.
The figure for `CC(=O)N1CCN(C2CCc3ccccc3C2)CC1` (stereo not shown) is 0.217%; for `Cn1nc(C(=O)NCc2ccc3c(c2)OCO3)c2c1-c1ccccc1SC2` it is 86.5%; for `OC(c1ccccc1)c1nc2ccccc2[nH]1` (stereo not shown) it is 3.87%.
For `Cc1ccc(-c2cc(C(F)F)n3ncc(C(=O)N4CCc5ccccc5C4)c3n2)cc1`, the “% Inhibition @ 10 uM” value came out at 0.778%.
For the compound `Cc1ccc(CNC(=O)c2cc3c(s2)-c2ccccc2S(=O)(=O)C3)cc1`, the “% Inhibition @ 10 uM” value stood at -0.72%.
In the case of `O=C(O)c1cc(C(=O)O)cc(N2C(=O)c3ccc([N+](=O)[O-])cc3C2=O)c1`, the “% Inhibition @ 10 uM” value was 1.64%.
Turning to `O=C(NCC(=O)N1CCOCC1)c1ccccc1`, the “% Inhibition @ 10 uM” value was found to be 15.6%.
With `COc1cc(-c2nnc3sc(/C=C/c4ccccc4)nn23)cc(OC)c1OC`, the “% Inhibition @ 10 uM” value is listed as 59.6%.
In the case of `CC(C)c1ccc(/C=C2/NC(=O)NC2=O)cc1`, the “% Inhibition @ 10 uM” value is on record as -1.25%.
For `N#CC1=C2SCN(Cc3ccco3)CN2C(=O)CC1c1cccs1` (stereo not shown), the “% Inhibition @ 10 uM” value is listed as 47.7%.
`CSc1nnc2c(n1)[nH]c1ccc(C)cc12`: the “% Inhibition @ 10 uM” value was 2.51%.
The figure for `O=C(CSc1ccc(-c2cccs2)nn1)N1CCOCC1` is 5.85%; for `CC(C)Cc1c(C#N)c(N)nc(S)c1C#N` it is 78.5%.
As for `CCc1c(C#N)c(N)nc(S)c1C#N`, the “% Inhibition @ 10 uM” value amounted to 74.5%.
Turning to `CC(C)CCNc1c(-c2cccc(Cl)c2)[nH]c2c(C#N)cnn12`, the “% Inhibition @ 10 uM” value was -4.71%.
As to `Cc1oc2c(C)c3oc(=O)c(CC(=O)N4CCOCC4)c(C)c3cc2c1-c1ccccc1`, the “% Inhibition @ 10 uM” value turned out to be 2.54%.
With `Cn1c(C2=CC(C)(C)NC(C)(C)C2)ccc1C1=CC(C)(C)NC(C)(C)C1`, the “% Inhibition @ 10 uM” value is -5.9%.
Take `O=C(O)CCC(=O)Nc1ccc(S(=O)(=O)NC2CCCCC2)cc1`: the “% Inhibition @ 10 uM” value is on record as 1.49%.
In the case of `NC(=O)c1c(NC(=O)C2CCC2)sc2c1CCCCC2`, the “% Inhibition @ 10 uM” value was 7.35%.
As for `CC12CC3CC(C)(C1)CC(OCCNC(=O)c1noc4c1COc1ccccc1-4)(C3)C2`, the “% Inhibition @ 10 uM” value worked out at 49%.
The figure for `CCC1CCc2c(sc(N)c2C#N)C1` (stereo not shown) is 11.8%; for `C=CCOc1ccc(C(=O)C2=C(O)C(=O)N(c3ccccn3)C2c2ccc(F)cc2)cc1` (stereo not shown) it is 2.86%; for `COc1cc(C2=N/C(=C\c3ccc(C(C)(C)C)cc3)C(=O)O2)cc(OC)c1OC` it is 84.3%.
`CCOC(=O)/C=C(\C)N1N=C2c3cc(OC)ccc3CCC2C1c1ccccc1` (stereo not shown): the “% Inhibition @ 10 uM” value was 2%.
With `COc1ccc(C2=NN3C(C2)c2cccc(OC)c2OC3(C)C)cc1` (stereo not shown), the “% Inhibition @ 10 uM” value was 38.5%.
As to `C=C(C)CSc1nc(N)c2c3c(sc2n1)CCC3`, the “% Inhibition @ 10 uM” value is listed as 4.37%.
In the case of `COc1ccc(CCNC(=O)CN2C(=O)c3ccccc3C2=O)cc1`, the “% Inhibition @ 10 uM” value is 1.33%.
Regarding `O=C(NCc1ccc2c(c1)OCO2)c1cc(-c2ccccc2F)no1`, the “% Inhibition @ 10 uM” value came out at -2.07%.
For `CC1(C)CC(=O)C2=C(C1)N(c1nc[nH]n1)C(N)=C(C#N)C2c1cccc(Cl)c1` (stereo not shown), the “% Inhibition @ 10 uM” value amounted to 5.48%.
Turning to `N#CC1=C(N)SC(N)=C(C#N)C1c1cccs1`, the “% Inhibition @ 10 uM” value is given as 40.6%.
The value for `CC(=O)NCCSc1nc(-c2cccs2)cc(-c2ccc(F)cc2)c1C#N` was 5.65%; that for `C=C(C)Cn1c(=S)[nH]c2sc3c(c2c1=O)CCCC3` was 57.3%; that for `CCc1nc(SCc2cccnc2)c(C#N)c(C(F)(F)F)c1C` was 0.775%.
With `CC(=O)c1cccc(NS(=O)(=O)c2ccc(Oc3ccccc3Cl)cc2)c1`, the “% Inhibition @ 10 uM” value is reported as -3.87%.
The value for `COc1cc(NS(=O)(=O)c2ccc(N3C(=O)c4ccccc4C3=O)cc2)nc(OC)n1` was -1.96%; that for `CCOc1cc(C2c3c(oc4ccccc4c3=O)C(=O)N2c2nc(C)c(C(=O)OC)s2)ccc1O` (stereo not shown) was 69.6%.
In the case of `CCCC1CCc2c(sc(NC(=O)C3CCCO3)c2C(N)=O)C1` (stereo not shown), the “% Inhibition @ 10 uM” value amounted to 1.57%.
The figure for `NC(=O)C1CCCN(C2CCc3ccccc3C2)C1` (stereo not shown) is -1.5%; for `CCN1CCN(C(=O)CS(=O)(=O)Cc2nc(-c3ccc(C)cc3)oc2C)CC1` it is -3.7%; for `CCOC(=O)N1CCN(C(=O)CSc2nnc(Cc3cccn3C)n2-c2ccc(OC)cc2)CC1` it is -5.76%.
For the compound `N#CC1=C(N)SC(N)=C(C#N)C1c1c(Cl)cccc1Cl`, the “% Inhibition @ 10 uM” value is on record as 28.7%.
For `N#CC1=C2SCN(Cc3ccccc3)CN2C(=O)CC1c1ccc(Cl)cc1` (stereo not shown), the “% Inhibition @ 10 uM” value is 42.2%.
For `CN(C)c1ccc(NC(=O)Nc2ccc(Cl)cc2)cc1`, the “% Inhibition @ 10 uM” value was 0.51%.
The figure for `CC(=O)C1=C(C)OC(N)=C(C#N)C1c1ccccc1[N+](=O)[O-]` (stereo not shown) is -1.29%.
